From PubChem BioAssay (NCI) come the findings set out here.

Structures are written as SMILES. Compounds without any hit were thinned out: in the full panel of roughly 83,000, 20% have a hit.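 Plates (96-well) were seeded with cells, treated with compound at one concentration, and incubated for 48 hours before percent growth was determined.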 Values without a mark were called inactive. The source made the active and inactive calls. Rule for the calls: active = growth percent below 10; inactive = the rest.

Some test systems named below: OVCAR-8 ovarian; OVCAR-5 ovarian; OVCAR-4 ovarian; SK-OV-3 ovarian; IGROV1 ovarian; OVCAR-3 ovarian; HS 578T breast; NCI/ADR-RES ovarian; T-47D breast; BT-549 breast; MDA-MB-435 melanoma; SW-620 colon; MCF7 breast; HCT-116 colon; HCC-2998 colon; KM12 colon.
Assay in all cases: NCI-60 one-dose screen, 48 h (100 = growth as untreated, 0 = no growth, -100 = all killed)
Common to all, as to details: 10 µM unless noted

Regarding `NC(=O)C(O)(c1ccccc1)c1ccccc1`, the growth in the test with OVCAR-8 ovarian is 98.2%; in the test with OVCAR-5 ovarian it was 110%; with OVCAR-4 ovarian it was 101%; with SK-OV-3 ovarian it was 97.2%; in the test with IGROV1 ovarian, 111%; in the test on OVCAR-3 ovarian, -48.6% (active). For the same molecule, the growth was 97.1% with HS 578T breast; 102% with NCI/ADR-RES ovarian; 90.1% in the test with T-47D breast; 113% in the test with BT-549 breast; 103% with MDA-MB-435 melanoma; 96% in the test on SW-620 colon. For the same molecule, the growth with MCF7 breast is 91.5%; with HCT-116 colon, 103%; in the test with HCC-2998 colon it was 98.5%; in the test on KM12 colon it was 96.9%.
With `O=C1CCC23OC(c4ccccc4N12)C(O)C(O)C3O` (configuration not stated), the growth in the test with OVCAR-8 ovarian is 99.3%; with OVCAR-5 ovarian, 110%; in the test with OVCAR-4 ovarian, 105%; in the test with SK-OV-3 ovarian, 117%; in the test with IGROV1 ovarian, 98.2%; in the test with OVCAR-3 ovarian it was 96.3%. Moreover, the growth in the test on HS 578T breast is 105%; with NCI/ADR-RES ovarian it was 101%; in the test with T-47D breast, 110%; in the test on BT-549 breast it was 111%; with MDA-MB-435 melanoma it was 110%; in the test on SW-620 colon, 103%. In addition, the growth was 100% in the test with MCF7 breast, 94.5% in the test with HCC-2998 colon and 104% in the test on KM12 colon.
As to `C#C[C@@]1(O)[C@@H](CO)O[C@@H](n2cnc3c(-c4ccccc4)ncnc32)[C@@H]1O`, the growth in the test on OVCAR-8 ovarian was 107%; in the test on OVCAR-5 ovarian, 101%; with OVCAR-4 ovarian it was 98.5%; in the test on SK-OV-3 ovarian it was 105%; in the test on IGROV1 ovarian, 106%; with OVCAR-3 ovarian, 107%. The growth was 113% in the test on HS 578T breast; 102% in the test on NCI/ADR-RES ovarian; 84% with T-47D breast; 102% in the test with BT-549 breast; 100% in the test with MDA-MB-435 melanoma; 111% in the test with SW-620 colon. Further, the growth in the test on MCF7 breast is 82.1%; in the test with HCT-116 colon, 99.8%; with HCC-2998 colon, 103%; with KM12 colon it was 106%.
For `O=C(CN1N=C(c2ccc(F)cc2)CCC1=O)Nc1nc2ccccc2s1`, the growth in the test on OVCAR-8 ovarian was -43% (active); in the test on OVCAR-5 ovarian, 16.9%; with OVCAR-4 ovarian, 35.4%; in the test with SK-OV-3 ovarian, 73.5%; in the test on OVCAR-3 ovarian, -40.6% (active); in the test with HS 578T breast, 67.6%. Besides, the growth was 6.92% (active) in the test with NCI/ADR-RES ovarian; 83.3% in the test on T-47D breast; -71.2% (active) with BT-549 breast; 99.9% in the test on MDA-MB-435 melanoma; 57.8% with SW-620 colon; 87.4% in the test with MCF7 breast. In addition, the growth in the test on HCT-116 colon was 70.7%; with HCC-2998 colon it was 95.7%; in the test with KM12 colon it was 45.1%.
Regarding `COc1ccc(-c2[nH]c3ccccc3c2C=C(C#N)C#N)cc1`, the growth is 19.4% in the test on OVCAR-8 ovarian; 26.7% in the test with OVCAR-5 ovarian; 33.2% with OVCAR-4 ovarian; 28.7% in the test on SK-OV-3 ovarian; 12.3% in the test with IGROV1 ovarian; -6.19% (active) in the test with OVCAR-3 ovarian. Besides, the growth with HS 578T breast is 16.4%; with NCI/ADR-RES ovarian, -12% (active); with T-47D breast, 51.5%; with BT-549 breast, 45.9%; in the test on MDA-MB-435 melanoma it was -34.6% (active); in the test on SW-620 colon, 20.5%. Also, the growth in the test with MCF7 breast was 11.4%; in the test on HCT-116 colon it was 4.01% (active); in the test on HCC-2998 colon, -39.2% (active); with KM12 colon it was 3.41% (active).
In the case of `COc1cccc(NC(=O)Nc2ccc(Oc3ncnc4[nH]c(C)c(C)c34)cc2)c1`, the growth in the test with OVCAR-8 ovarian is 77%; in the test on OVCAR-5 ovarian, 129%; with OVCAR-4 ovarian, 99.2%; with SK-OV-3 ovarian, 107%; in the test with IGROV1 ovarian it was 52%; in the test with OVCAR-3 ovarian, 103%. Also, the growth with HS 578T breast is 84.8%; with NCI/ADR-RES ovarian it was 83.5%; in the test with T-47D breast it was 95.2%; with BT-549 breast it was 99.6%; in the test with MDA-MB-435 melanoma, 100%; with SW-620 colon, 81.7%. Moreover, the growth is 40.9% in the test on MCF7 breast, 81.6% in the test on HCT-116 colon, 103% in the test on HCC-2998 colon and 52.2% with KM12 colon.
On to `COc1ccc2c(c1)Oc1nc(N)c(C#N)c(N)c1C2Sc1ccc(SC)cc1` (configuration not stated), for which the growth is 21.2% in the test with OVCAR-8 ovarian; 112% in the test with OVCAR-5 ovarian; 37.2% in the test with OVCAR-4 ovarian; 94.4% in the test on SK-OV-3 ovarian; 0.493% (active) with IGROV1 ovarian; -63.3% (active) in the test on OVCAR-3 ovarian. Besides, the growth was 67.7% in the test with HS 578T breast; 62.9% with NCI/ADR-RES ovarian; -7.13% (active) in the test on T-47D breast; 38.9% in the test on BT-549 breast; 24.2% with MDA-MB-435 melanoma; -8.99% (active) in the test on SW-620 colon. Moreover, the growth with MCF7 breast was -20.7% (active); with HCT-116 colon it was 10.2%; in the test on HCC-2998 colon, 58.9%; with KM12 colon it was 53.3%.
As to `CC(=O)Oc1ccc(O)cc1`, the growth in the test with OVCAR-8 ovarian was 90%; with OVCAR-5 ovarian, 115%; in the test on OVCAR-4 ovarian it was 105%; in the test on SK-OV-3 ovarian, 110%; in the test with IGROV1 ovarian, 107%; in the test with OVCAR-3 ovarian, 111%. The growth in the test with HS 578T breast was 105%; in the test on NCI/ADR-RES ovarian, 91.6%; with T-47D breast, 118%; in the test on BT-549 breast it was 92.7%; in the test with MDA-MB-435 melanoma it was 106%; with SW-620 colon, 115%. For the same molecule, the growth is 88% in the test with MCF7 breast, 95.3% in the test on HCT-116 colon, 123% with HCC-2998 colon and 103% with KM12 colon.
For the molecule `Nc1cccc(C(=O)Nc2ccc3c(O)c(N=Nc4ccc(N=Nc5ccc(S(=O)(=O)O)cc5)cc4)c(S(=O)(=O)O)cc3c2)c1`, the growth is 107% in the test with OVCAR-8 ovarian; 109% with OVCAR-5 ovarian; 94.3% in the test with OVCAR-4 ovarian; 101% in the test on SK-OV-3 ovarian; 97.8% in the test with IGROV1 ovarian; 102% in the test on OVCAR-3 ovarian. The growth was 103% in the test on HS 578T breast; 112% with NCI/ADR-RES ovarian; 83.8% in the test on T-47D breast; 98.6% with BT-549 breast; 105% with MDA-MB-435 melanoma; 107% in the test with SW-620 colon. Further, the growth in the test on MCF7 breast was 97.2%; with HCT-116 colon, 95%; in the test on HCC-2998 colon, 114%; in the test on KM12 colon it was 108%.
